SMILES strings stand for the structures. Counter-ions that a name gives are not always drawn.

The test system of the assay is Danio rerio larvae (5 dpf). In words: combined optomotor response (time in upper well half, down vs up moving lines, periods 7-14) minus DMSO control (percentage points); higher = stronger optomotor response than DMSO larvae. To be noted: 10 µM; exposure time: 3 h pre-incubation + 3 h imaging. As for the experimental part:
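Wild-type 5 dpf zebrafish larvae (n=48 per drug, 96-well plates, 28.5 °C) were exposed to Tocris FDA-approved library compounds at 10 µM (0.1% DMSO) for 3 h before and 3 h during imaging. Images were taken every 6 s during visual and acoustic stimuli, and larvae were tracked with Z-LaP Tracker. Each measure is the treated-group mean minus the DMSO control mean (n=844), in percentage points. This mapping covers compounds with 5-character plate codes.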
On to `CC(C)COCC(CN(Cc1ccccc1)c1ccccc1)N1CCCC1` (stereo unspecified) [Bepridil hydrochloride], for which the combined optomotor response turned out to be 8.48.
Turning to `COc1cc([C@@H]2c3cc4c(cc3[C@@H](O[C@@H]3O[C@@H]5CO[C@@H](C)O[C@H]5[C@H](O)[C@H]3O)[C@H]3COC(=O)[C@H]23)OCO4)cc(OC)c1O` [Etoposide], the combined optomotor response was found to be 4.51.
In the case of `COc1cc2nccc(Oc3ccc(NC(=O)C4(C(=O)Nc5ccc(F)cc5)CC4)cc3)c2cc1OC` it was 0.162.
For `OCCN1C[C@H](O)[C@@H](O)[C@H](O)[C@H]1CO` [Miglitol], the combined optomotor response was found to be 5.48.
In the case of `O=c1n(CCCN2CCN(c3cccc(Cl)c3)CC2)nc2ccccn12` [Trazodone hydrochloride] it was 2.35; in that of `CN(C)CCc1c[nH]c2ccc(C[C@H]3COC(=O)N3)cc12` [Zolmitriptan], 5.82; in that of `NC(=O)OCC(COC(N)=O)c1ccccc1` [Felbamate], -0.92.
For the compound `COc1ccccc1Oc1c(NS(=O)(=O)c2ccc(C(C)(C)C)cc2)nc(-c2ncccn2)nc1OCCO` [Bosentan], the combined optomotor response stood at 1.31.
In the case of `CNCc1ccc(-c2[nH]c3cc(F)cc4c3c2CCNC4=O)cc1` [Rucaparib camsylate] it was 4.21; in that of `N#Cc1ccc2[nH]cc(CCCCN3CCN(c4ccc5oc(C(N)=O)cc5c4)CC3)c2c1` [Vilazodone hydrochloride], -6.69; in that of `N#C[C@@H]1C[C@@H]2C[C@@H]2N1C(=O)[C@@H](N)C12CC3CC(CC(O)(C3)C1)C2` [Saxagliptin hydrochloride], -2.67.
The result for `CNC(=O)c1cc(Oc2ccc(NC(=O)Nc3ccc(Cl)c(C(F)(F)F)c3)cc2)ccn1` [Sorafenib] reads -1.64.
In the case of `CNS(=O)(=O)Cc1ccc2[nH]cc(CCN(C)C)c2c1` [Sumatriptan succinate] it was -0.931; in that of `CCCC1O[C@@H]2C[C@H]3[C@@H]4CCC5=CC(=O)C=C[C@]5(C)[C@H]4[C@@H](O)C[C@]3(C)[C@]2(C(=O)CO)O1` (stereo partly specified) [Budesonide], 2.27; in that of `CCc1nc(N)nc(N)c1-c1ccc(Cl)cc1` [Pyrimethamine], 7.22.
Turning to `CC(C)(C(=O)O)c1ccc(C(O)CCCN2CCC(C(O)(c3ccccc3)c3ccccc3)CC2)cc1` (stereo unspecified) [Fexofenadine hydrochloride], the combined optomotor response amounted to 3.85.
In the case of `Clc1ccc2nsnc2c1NC1=NCCN1` [Tizanidine hydrochloride], the combined optomotor response came to 1.65.
The result for `CC(C)OC(=O)C(C)(C)Oc1ccc(C(=O)c2ccc(Cl)cc2)cc1` [Fenofibrate] reads 2.45; that for `OCc1cc(C(O)CNCCCCCCOCCCCc2ccccc2)ccc1O` (stereo unspecified) [Salmeterol xinafoate], 0.619.
In the case of `CC(=O)Nc1ccc(O)cc1` [Acetaminophen] it was 0.558.
In the case of `O=C1CCc2ccc(OCCCCN3CCN(c4cccc(Cl)c4Cl)CC3)cc2N1` [Aripiprazole] it was 1.74; in that of `OC(c1cc(C(F)(F)F)nc2c(C(F)(F)F)cccc12)C1CCCCN1` (stereo unspecified) [Mefloquine hydrochloride], -2.6.
Regarding `CCCc1nn(C)c2c(=O)[nH]c(-c3cc(S(=O)(=O)N4CCN(C)CC4)ccc3OCC)nc12` [Sildenafil citrate], the combined optomotor response was -0.855.
The result for `COc1cc(N)c(Cl)cc1C(=O)NC1CCN(CCCOc2ccc(F)cc2)CC1OC` (stereo unspecified) [Cisapride] reads 4.72; that for `C#CCN[C@@H]1CCc2ccccc21` [Rasagiline mesylate], 6.3.
The result for `CN(C)C(=N)NC(=N)N` [Metformin hydrochloride] reads 8.63; that for `CC(=O)Oc1cc2c(s1)CCN(C(C(=O)C1CC1)c1ccccc1F)C2` (stereo unspecified) [Prasugrel], 6.75.
The result for `CC[C@H]1OC(=O)[C@H](C)[C@@H](O[C@H]2C[C@@](C)(OC)[C@@H](O)[C@H](C)O2)[C@H](C)[C@@H](O[C@@H]2O[C@H](C)C[C@H](N(C)C)[C@H]2O)[C@](C)(O)C[C@@H](C)CN(C)[C@H](C)[C@@H](O)[C@]1(C)O` [Azithromycin] reads -4.55; that for `C[C@H]1O[C@H](O[C@H]2[C@H](O)[C@@H](O)[C@@H](O[C@H]3[C@H](O)[C@@H](O)C(O)O[C@@H]3CO)O[C@@H]2CO)[C@H](O)[C@@H](O)[C@@H]1N[C@H]1C=C(CO)[C@@H](O)[C@H](O)[C@H]1O` (stereo partly specified) [Acarbose], 3.82.
In the case of `COc1ccccc1OCC(O)CN1CCN(CC(=O)Nc2c(C)cccc2C)CC1` (stereo unspecified) [Ranolazine dihydrochloride], the combined optomotor response was determined as 10.9.
In the case of `Cc1cc2c(s1)Nc1ccccc1N=C2N1CCN(C)CC1` [Olanzapine] it was 8.87; in that of `CCCCCCCN(CC)CCCC(O)c1ccc(NS(C)(=O)=O)cc1` (stereo unspecified) [Ibutilide hemifumarate], 5.81.
In the case of `COCCc1ccc(OCC(O)CNC(C)C)cc1` (stereo unspecified) [Metoprolol tartrate] it was 1.91; in that of `O=C(O)C[C@H](O)C[C@H](O)/C=C/c1c(C2CC2)nc2ccccc2c1-c1ccc(F)cc1` [Pitavastatin calcium], 8.14; in that of `CN[C@H]1CC[C@@H](c2ccc(Cl)c(Cl)c2)c2ccccc21` [Sertraline hydrochloride], -6.63.
In the case of `NS(=O)(=O)c1cc2c(cc1Cl)NC(C1CC3C=CC1C3)NS2(=O)=O` (stereo unspecified) [Cyclothiazide] it was 0.296.

These data come from the supplement of paper PMC9950053.
